± gives the standard deviation of the averaged measurements.

This assay has as its system Drosophila virilis antennal basiconic sensillum AB3. Kind of assay: odor-evoked OSN spike response (post minus pre-stimulus); higher = stronger neuronal excitation. Particulars: odor dilution: 10^-4. On the procedure: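 Single sensillum recordings from antennal basiconic sensilla of D. virilis. A 500 ms pulse of odorant (10^-4 in mineral oil or DMSO) was delivered; the response is the change in spike frequency between the 1 s pre- and post-stimulus windows (spikes/s).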
In the case of `CC(C)=O` [acetone], the “odor-evoked OSN spike response” value turned out to be 92.2 ± 20 spikes/s.

For the origin of these results see the supplement of paper PMC10477191.
